Laboratory results published in ChEMBL document CHEMBL1857833, “Screening and optimization of specific chemical series against human African Trypanosomiasis (HAT)”.
Values joined by “and” are separate entries in the source; they are usually repeats but may differ in a detail not shown here. Identical values can stand only once. Among all 4,400 compounds or so, about 390 (8.9%) showed an effect of 50% or more. This excerpt belongs to a sample that is enriched for strong results.

These compounds were tested on Trypanosoma brucei (assay: DNDI: Inhibition of Human African Trypanosomiasis, SBRI 427, in vitro at 2 ug.mL-1).
Format: functional
With `CC1(C)Cc2cccc(Oc3ccc(/C(=N/O)NCC4CCCCC4)cn3)c2O1` the “% inhibition” value was 34%. `NCCc1cn(Cc2coc(-c3ccccc3F)n2)cn1` was tested, and the “% inhibition” value was 40%. In the case of `Cc1ccc(/C(=N/O)NCc2ccccn2)c(Oc2cc(Cl)ccc2Cl)n1`, the “% inhibition” value is reported as 30%. `Cc1ccc(/C(=N/O)N2Cc3ccccc3C2)c(Oc2cccc(C(C)C)c2)n1` was tested, and the “% inhibition” value was 0%. In the case of `CC1CCC(N/C(=N\O)c2ccc(Oc3ccc(Cl)cc3)nc2)CC1` (centres undefined), the “% inhibition” value is reported as 88%. With `O/N=C(\NCc1cc(F)ccc1F)c1cccnc1Oc1ccc(F)cc1` the “% inhibition” value was -3%. For `COc1ccc(Oc2ncccc2/C(=N/O)NCc2cccnc2)cc1`, the “% inhibition” value was -2%. For `Cc1ccccc1-c1nc(CNCCC2=CCCCC2)co1`, the “% inhibition” value was 10%. `CCC(NCc1coc(-c2cccc3ccccc23)n1)c1ccccc1` (centres undefined) was tested, and the “% inhibition” value was 64%. For `COc1ccc(Oc2nc(C)ccc2/C(=N/O)NC2CCC2)cc1`, the “% inhibition” value was -19%. In the case of `COC[C@H]1CCCN1Cc1coc(-c2ccc(O)cc2)n1`, the “% inhibition” value is reported as 16%. For `Cc1cc(N2CCN(Cc3coc(-c4ccccc4Cl)n3)CC2)c2ccccc2n1`, the “% inhibition” value was 7%. In the case of `CN(/C(=N\O)c1ccc(Oc2ccc3oc4ccccc4c3c2)nc1)C1CCCCC1`, the “% inhibition” value is reported as 22%. In the case of `CSc1ccccc1Oc1ncccc1/C(=N/O)Nc1ccccc1`, the “% inhibition” value is reported as 71%. With `CCCCN(CC)Cc1coc(-c2ccccc2Cl)n1` the “% inhibition” value was 19%. In the case of `Cc1ccc(/C(=N/O)NC(C)C)c(OCc2ccccn2)n1`, the “% inhibition” value is reported as 11%. `CC(C)c1ccc(N/C(=N\O)c2cccnc2OCc2ccccc2F)cc1` was tested, and the “% inhibition” value was -12%. For `Brc1ccc(-c2nc(CNCCN3CCOCC3)co2)cc1`, the “% inhibition” value was -53%. With `NCCc1cn(Cc2coc(-c3cccs3)n2)c2ccccc12` the “% inhibition” value was -15%. For `COc1ccc(Oc2cc(/C(=N/O)Nc3ccccc3)ccn2)cc1`, the “% inhibition” value was 15%. In the case of `CCOc1ccccc1-c1nc(CN(C)c2ccc(C)cc2)co1`, the “% inhibition” value is reported as -15%. `COc1ccc(Oc2cc(/C(=N/O)NC3CCCCC3)ccn2)cc1` was tested, and the “% inhibition” value was 100%. For `CCCC(CCC)NCc1coc(-c2ccccc2Br)n1`, the “% inhibition” value was -3%. With `CCC(CC)N/C(=N\O)c1ccc(C)nc1Oc1cccc(C(C)C)c1` the “% inhibition” value was 6%. With `Cc1cccc(N2CCN(Cc3coc(-c4ccc(OC(F)(F)F)cc4)n3)CC2)c1C` the “% inhibition” value was -7%. In the case of `Cc1ccccc1-c1nc(CN2CCC(N3CCCCC3)CC2)co1`, the “% inhibition” value is reported as 14%. With `CCCCN(CCCC)CCCNCc1coc(-c2ccc(C)cc2)n1` the “% inhibition” value was 53%. In the case of `COc1cc(CN(C)Cc2coc(-c3ccc(Cl)cc3Cl)n2)cc(OC)c1OC`, the “% inhibition” value is reported as 0%. For `Cc1ccc(/C(=N/O)NC2CCC2)c(Oc2ccc3oc4ccccc4c3c2)n1`, the “% inhibition” value was 101%. `CC1CCCN1/C(=N\O)c1cccnc1OCc1ccccc1F` (centres undefined) was tested, and the “% inhibition” value was -5%. In the case of `Cc1ccc(-c2nc(CNC34C[C@H]5C[C@@H](C3)C[C@@H](C4)C5)co2)cc1`, the “% inhibition” value is reported as 90%. For `CC1CC(C)CN(Cc2coc(-c3cccs3)n2)C1` (centres undefined), the “% inhibition” value was 2%. With `O/N=C(/c1ccc(Oc2cccc3cccnc23)nc1)n1ccnc1` the “% inhibition” value was -3%. In the case of `O/N=C(/c1ccnc(Oc2cccc3c2CCCC3)c1)N1CCN(c2ccccc2)CC1`, the “% inhibition” value is reported as 22%. In the case of `Brc1ccc(-c2nc(CN3CCCCCC3)co2)cc1`, the “% inhibition” value is reported as 72%. In the case of `Brc1ccccc1-c1nc(CNCc2cccc3ccccc23)co1`, the “% inhibition” value is reported as -1%. With `CCOC(=O)C1CCCCN1Cc1coc(-c2ccccc2Br)n1` (centres undefined) the “% inhibition” value was -3%. For `Cc1ccc(/C(=N/O)N(C)Cc2ccco2)c(Oc2cc(Cl)ccc2Cl)n1`, the “% inhibition” value was 13%. For `O/N=C(/c1ccc(Oc2cc(Cl)ccc2Cl)nc1)N1CCC2CCCCC2C1` (centres undefined), the “% inhibition” value was -2%. With `CCOc1ccccc1-c1nc(CNC(CC)COC)co1` (centres undefined) the “% inhibition” value was 5%. With `Cc1cn(/C(=N\O)c2ccc(C)nc2Oc2cccc(F)c2)cn1` the “% inhibition” value was 0%. `CCCN/C(=N\O)c1cccnc1Oc1ccccc1` was tested, and the “% inhibition” value was 8%. With `CN(Cc1coc(-c2ccc(C(F)(F)F)cc2)n1)CC1OCCO1` the “% inhibition” value was -7%. `COc1cc(C)ccc1Oc1nc(C)ccc1/C(=N/O)NCC1CCCO1` (centres undefined) was tested, and the “% inhibition” value was 15%. For `Cc1ccc(Oc2nc(C)ccc2/C(=N/O)N(C)C2CCCCC2)c(C)c1`, the “% inhibition” value was 18%. `Cc1cc(N2CCN(Cc3coc(-c4cccc5ccccc45)n3)CC2)c2ccccc2n1` was tested, and the “% inhibition” value was 52%. `CCC(NCc1coc(-c2ccccc2Br)n1)c1ccccc1` (centres undefined) was tested, and the “% inhibition” value was -20% and -22%. `Cc1ccc(-c2nc(CN(c3ccccc3)C(C)C)co2)cc1` was tested, and the “% inhibition” value was 23%. With `Cc1ccc(/C(=N/O)NCC2CCCCC2)c(Oc2c(F)c(F)cc(F)c2F)n1` the “% inhibition” value was 12%. `Cc1ccc(/C(=N/O)NC2CCCCC2)c(Oc2ccc(Cl)cc2)n1` was tested, and the “% inhibition” value was 22%. With `CC1CCCCC1NCc1coc(-c2ccccc2Br)n1` (centres undefined) the “% inhibition” value was 11%. For `Oc1ccc(-c2nc(CNC3C[C@H]4CC[C@@H]3C4)co2)cc1` (some centres undefined), the “% inhibition” value was 11%. For `Cc1ccc(Oc2nc(C)ccc2/C(=N/O)NC2CC2)cc1`, the “% inhibition” value was 30%. In the case of `CC(C)c1ccc(N/C(=N\O)c2ccnc(Oc3ccc(F)c(F)c3)c2)cc1`, the “% inhibition” value is reported as 22%. For `Cc1cccc(Oc2ncccc2/C(=N/O)NC2CCC(C)CC2)c1C` (centres undefined), the “% inhibition” value was 20%. In the case of `COc1ccc(CCN(C)Cc2coc(-c3ccc(O)cc3)n2)cc1OC`, the “% inhibition” value is reported as -29%. For `C[C@@H]1C(NCc2coc(-c3ccc(O)cc3)n2)C[C@H]2C[C@@H]1C2(C)C` (some centres undefined), the “% inhibition” value was 26%. In the case of `CCOc1ccccc1CN/C(=N\O)c1ccc(Oc2cc(C)cc(C)c2)nc1`, the “% inhibition” value is reported as 28%. `Cc1cccc(Oc2nc(C)ccc2/C(N)=N/O)c1` was tested, and the “% inhibition” value was -4%. `CC1CCCC(NCc2coc(-c3cccc4ccccc34)n2)C1C` (centres undefined) was tested, and the “% inhibition” value was 71%. In the case of `O/N=C(/c1ccc(Oc2cccc3ccccc23)nc1)N1CCCCCC1`, the “% inhibition” value is reported as 25%. `CCN(CCC#N)Cc1coc(-c2ccc(C(F)(F)F)cc2)n1` was tested, and the “% inhibition” value was -3%. For `N/C(=N\O)c1ccc(Oc2cccc3ccccc23)nc1`, the “% inhibition” value was 36%. For `O/N=C(\NCc1cccnc1)c1ccnc(Oc2cc(Cl)ccc2Cl)c1`, the “% inhibition” value was 17%. For `CCC(CC)N/C(=N\O)c1cccnc1Oc1c(F)cccc1F`, the “% inhibition” value was 99%. `O/N=C(\NCc1ccccc1)c1ccc(Oc2ccc(Cl)cc2)nc1` was tested, and the “% inhibition” value was 57%. With `CCOc1cccc(-c2nc(CNCCN3CCCC3)co2)c1` the “% inhibition” value was -12%. With `Cc1ccc(-c2nc(CN3CC[C@@H]4CCCC[C@@H]4C3)co2)cc1` the “% inhibition” value was -5%. `O/N=C(\NC1CCC1)c1cccnc1Oc1ccc2c(c1)CCCC2` was tested, and the “% inhibition” value was 100%. With `CCOc1ccc(-c2nc(CNC(CC)c3ccccc3)co2)cc1` (centres undefined) the “% inhibition” value was 1% and -14%. With `Cc1ccc(CN/C(=N\O)c2ccnc(Oc3cccc4c3CCCC4)c2)o1` the “% inhibition” value was 40%. In the case of `COc1ccc(Oc2cc(/C(=N/O)NC3CC(C)CC(C)(C)C3)ccn2)cc1` (centres undefined), the “% inhibition” value is reported as 14%. With `O/N=C(/c1cccnc1OCc1cccc(F)c1)N1CCN(c2ccccc2)CC1` the “% inhibition” value was -1%. With `COc1cc(-c2nc(CN3CCN(C)CC3)co2)cc(OC)c1OC` the “% inhibition” value was -2%. `CCC(C)(C)N/C(=N\O)c1ccc(C)nc1Oc1ccc(Cl)cc1` was tested, and the “% inhibition” value was -12%. In the case of `CC(C)c1cccc(Oc2cc(/C(=N/O)NCc3ccncc3)ccn2)c1`, the “% inhibition” value is reported as 10%. For `CCC(NCc1coc(-c2ccc(OC)cc2)n1)c1ccccc1` (centres undefined), the “% inhibition” value was 12% and 8%. With `COc1ccc(CNCc2coc(-c3ccc(F)cc3)n2)cc1` the “% inhibition” value was -33%. For `C(=C\c1ccccc1)/CN1CCN(Cc2coc(-c3cccc4ccccc34)n2)CC1`, the “% inhibition” value was 19%. With `Cc1ccc2cccc(Oc3ccc(/C(=N/O)n4cccn4)cn3)c2n1` the “% inhibition” value was 4%. In the case of `CC(NCc1coc(-c2ccc(O)cc2)n1)C1CCCCC1` (centres undefined), the “% inhibition” value is reported as 0%. In the case of `CCc1ccc(Oc2ccc(/C(=N/O)NC(CC)CC)cn2)cc1`, the “% inhibition” value is reported as 7%. For `O/N=C(\NCc1ccccc1F)c1cccnc1OCc1cccc(F)c1`, the “% inhibition” value was 29%. In the case of `C[C@H]1C(NCc2coc(-c3cccc4ccccc34)n2)C[C@@H]2C[C@H]1C2(C)C` (some centres undefined), the “% inhibition” value is reported as 85%. For `CC(C)(C)COc1ncccc1/C(=N/O)NCc1ccccc1`, the “% inhibition” value was 17%. In the case of `CCOc1ccccc1Oc1ncccc1/C(=N/O)n1cnc(C)c1`, the “% inhibition” value is reported as 16%. For `COc1ccccc1Oc1ncccc1/C(=N/O)Nc1ccccc1`, the “% inhibition” value was 62%. In the case of `Cc1ccc(/C(=N/O)NCc2cccnc2)c(Oc2cccc(F)c2)n1`, the “% inhibition” value is reported as 5%. `COCCN(Cc1coc(-c2cccc3ccccc23)n1)C(C)C` was tested, and the “% inhibition” value was 6%. `Cc1ccc2cccc(Oc3ccc(/C(=N/O)NC4CCCCC4)cn3)c2n1` was tested, and the “% inhibition” value was 99%. In the case of `Cc1cc(Oc2ccc(/C(=N/O)N3CCCCCC3)cn2)cc(C(C)C)c1`, the “% inhibition” value is reported as 21%. In the case of `CC(C)c1ccc(NCc2coc(-c3ccc(F)cc3)n2)cc1`, the “% inhibition” value is reported as 7%. With `O/N=C(\NCc1ccncc1)c1ccc(Oc2ccc3oc4ccccc4c3c2)nc1` the “% inhibition” value was -14%. For `COc1ccc(Oc2ncccc2/C(=N/O)NCc2ccncc2)cc1`, the “% inhibition” value was -2%. In the case of `Cc1ccc(Oc2nc(C)ccc2/C(=N/O)NCc2cc(F)cc(F)c2)c(C)c1`, the “% inhibition” value is reported as 6%. For `O/N=C(\NCC1CCCCC1)c1cccnc1OCC(F)(F)F`, the “% inhibition” value was 0%. With `CCOc1ccc(-c2nc(CN3CCC(N4CCCCC4)CC3)co2)cc1` the “% inhibition” value was 9%. `CCOc1ccc(Oc2cc(/C(=N/O)N3Cc4ccccc4C3)ccn2)cc1` was tested, and the “% inhibition” value was 3%. With `COc1cccc(Oc2ccc(/C(=N/O)NCC(C)C)cn2)c1` the “% inhibition” value was 19%. `C=CCc1ccc(Oc2nc(C)ccc2/C(=N/O)N2CCN(CC=C)CC2)c(OC)c1` was tested, and the “% inhibition” value was 68%. With `Cc1ccc(/C(=N/O)NCCN2CCOCC2)c(OCc2ccccn2)n1` the “% inhibition” value was 4%. `O/N=C(\NC1CCc2ccccc21)c1cccnc1Oc1c(F)cccc1F` (centres undefined) was tested, and the “% inhibition” value was 83%. In the case of `COc1ccccc1CN/C(=N\O)c1cccnc1Oc1ccc(C(C)C)cc1`, the “% inhibition” value is reported as -4%. In the case of `COc1ccc(-c2nc(CNCCc3ccc(C)cc3)co2)cc1`, the “% inhibition” value is reported as -3%. With `COc1ccc(-c2nc(CN3CCN(c4ccccc4OC)CC3)co2)cc1` the “% inhibition” value was 13%. For `CCCN(CC1CC1)/C(=N\O)c1ccc(C)nc1Oc1ccc(OC)cc1`, the “% inhibition” value was 30%. With `CCC(CC)N/C(=N\O)c1ccc(C)nc1Oc1ccc(C)cc1C` the “% inhibition” value was 34%. `Cc1ccc(/C(=N/O)N2CC(C)CC(C)C2)c(Oc2ccc3oc4ccccc4c3c2)n1` (centres undefined) was tested, and the “% inhibition” value was 11%. With `COc1ccc(Oc2cc(/C(=N/O)N3CCN(c4ccccc4)CC3)ccn2)cc1` the “% inhibition” value was 22%.
